From PubChem BioAssay
Shown are actives, neighbours in structure and some others; about 10% of the full set was active somewhere.
Pf growth 96h = Primary qHTS for delayed death inhibitors of the malarial parasite plastid, 96 hour incubation; AID 504834, 2011; Potency, µM (doses to about 28.7 µM), actives largely listed as inhibitors; P. falciparum luciferase reporter growth, 96 h; hit rate 6.9% among 320,000
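Erythrocytes infected with luciferase-expressing P. falciparum were dispensed at 2% hematocrit and 0.05% parasitemia (final), then incubated with compounds 96 hours at 37 C in 5% CO2. Luminescence after detection reagent addition reported growth.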
SARS PLpro yeast = qHTS of Yeast-based Assay for SARS-CoV PLP. S. cerevisiae expressing SARS-CoV PLpro, growth rescue. Potency, µM (doses to about 32.9 µM), usual class: activators. hit rate 0.19% among 330,000. AID 485353, 2010; calls by dose curve; also: nearly all actives have a fitted effect of over 55% in size
NS1 inh = qHTS Assay for Inhibitors of Influenza NS1 Protein Function. Potency, µM (titrated, usually from 46.1 µM). hit rate 0.4% among 270,000. AID 2326, 2010; calls by dose curve; also: actives are rising curves; nearly all actives have a fitted effect of over 50% in size
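Read-out: OD600 growth recovery of NS1-expressing budding yeast. Cells grown overnight at 30C in -URA glucose medium, washed, resuspended and diluted 1:100 in 2% galactose assay medium, pH 6.0. Same strain lacking NS1 served as positive control.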
Pf growth 48h = Primary qHTS for delayed death inhibitors of the malarial parasite plastid, 48 hour incubation. hit rate 5.9% among 310,000. Potency, µM (doses to about 28.7 µM), most hits filed as inhibitors. P. falciparum luciferase growth in erythrocytes, 48 h
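Here the parasites carry a stable luciferase gene and grow inside erythrocytes in Albumax-based RPMI medium with compound for one erythrocytic cycle. Activity is scored as loss of luminescent signal.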
Numbers stand for hits; 0 = inactive; ? = inconclusive; - = no result given; [ ] = another dose, or the depositor's remark. Unless noted, calls follow the shape of the dose curve; as a rule, active = well fitted inhibition curve with a large enough effect; inconclusive = small, poorly fitted or top-dose-only effect, or another doubt; inactive = no such curve, though single readings can be large or run the other way.

SMILES | Pf growth 96h | SARS PLpro yeast | NS1 inh | Pf growth 48h
COc1ccc(CC(=O)O/N=C(\N)c2ccccn2)cc1OC | 0 | 0 | 0 | 0
CC(C(=O)N1CCc2ccccc21)N1CCc2ccccc2C1 (configuration not stated) | 9.28µM | 0 | 0 | ?
COc1ccc(C(=O)/C=C/c2ccc(OCc3ccccc3)cc2)cc1CSCC(=O)O | 0 | 0 | 0 | 0
CC1CCCCC1NC(=O)c1ccc(CNc2c(N3CCCC3)c(=O)c2=O)cc1 (configuration not stated) | 8.3µM | 0 | 0 | 0
Cc1ccc(SCC(=O)OCn2nnc3ccccc3c2=O)cc1C | 0 | 0 | 0 | 0
O=C(CN1CCN(S(=O)(=O)c2ccc(F)cc2)CC1)Nc1cc(C(F)(F)F)ccc1Cl | ? | 0 | 0 | ?
CC(=O)N/N=C/c1cc([N+](=O)[O-])ccc1OCCOc1ccccc1 | 6.57µM | 0 | 0 | 0
CC(C)(C)NC(=O)C(c1cccs1)N(Cc1cccs1)C(=O)c1ccc(CN2CCOCC2)o1 (configuration not stated) | 0 | 0 | - | 0
COc1cccc(/C=N/NC(=O)C(C)Sc2ccccc2)c1 (configuration not stated) | 0 | 0 | 0 | 0
Cc1cc2oc3c(c(=O)c2cc1C)C(c1ccc(F)cc1)N(CCCN1CCOCC1)C3=O (configuration not stated) | 10.4µM | ? | 0 | 11.7µM
O=S(=O)(/N=C(/Nc1cccnc1)c1ccccc1)c1ccc(F)cc1F | - | 0 | - | -
COc1ccc(NS(=O)(=O)c2cccc(C(=O)N/N=C/c3cn(-c4ccccc4)nc3-c3ccc(OC)cc3)c2)cc1 | ? | 0 | 0 | 2.3µM
CCOC(=O)C1=C(C)N(C)C(C)=C(C(=O)OCC)C1c1ccncc1 | 0 | 0 | 0 | ?
Cc1ccc(OCC(=O)N2CCC(C)CC2)c([N+](=O)[O-])n1 | 0 | 0 | - | 0
CCOc1ccc(NC(=O)c2ccc(NC(=O)c3cn4c5c(c(N6CCN(C)CC6)c(F)cc5c3=O)OCC4C)cc2)cc1 (configuration not stated) | 2.6µM | 0 | 0 | 2.3µM
COc1cc(NC(=O)c2nnn(Cc3ccc(SC)cc3)c2N)cc(OC)c1 | 12µM | 0 | 0 | -
CC(C)(C)c1ccc(C(=O)C2CCCN(C(=O)C3CCOCC3)C2)cc1 (configuration not stated) | 0 | 0 | 0 | 5.9µM
CSc1cccc(NC(=O)c2nnn(Cc3ccccc3)c2N)c1 | 0 | 0 | 0 | 9.3µM
CCN(CC)c1ccc(NC(=O)CN2CCN(S(=O)(=O)c3cc(Cl)ccc3OC)CC2)cc1 | - | 0 | 0 | 10µM
CN1CCCC(CC2c3ccccc3Sc3ccccc32)C1 (configuration not stated) | ? | - | - | 9.3µM
O=C(COC(=O)c1cc(=O)[nH]c2ccccc12)NCc1ccc(Cl)cc1 | ? | 0 | - | ?
CC1CN(C(=O)c2cc(-c3ccncc3)nc3ccccc23)CC(C)O1 (configuration not stated) | 0 | 0 | - | 0
COc1ccccc1-c1csc(N2CCC(C(N)=O)CC2)n1 | ? | - | - | 11.7µM
CCOC(=O)[C@@H](O)Cc1cnc2ccccc2n1 | - | - | 0 | -
O=C(CCN1CCCO1)NC1CCCc2c1cnn2-c1ccccc1F (configuration not stated) | ? | 0 | 0 | 0
SMILES | Pf growth 96h | SARS PLpro yeast | NS1 inh | Pf growth 48h
CC(C)(C)NC(=O)C1CCN(S(=O)(=O)c2ccc(Br)cc2)CC1 | 0 | 0 | 0 | 9.28µM
CC(C)(C)NC(=O)c1ccccc1-c1nc(-c2ccccc2Cl)no1 | 2.1µM | 0 | 0 | 0
CC(C)COc1cccc(C(=O)Nc2ccc(CN3CCOCC3)cc2)c1 | 8.3µM | 0 | 0 | 0[0.00184 µM]
CC(=O)NC1(C(F)(F)F)C(=O)Nc2c1c(=O)n(C)c(=O)n2C (configuration not stated) | 0 | 0 | 0 | 0
CCOc1ccccc1N(C(=O)c1snc(C(N)=O)c1N)C(C(=O)NC1CCCC1)c1cccs1 (configuration not stated) | ? | 0 | 0 | 9.3µM
Nc1cccc2cc(-c3ccccc3)oc12 | 0 | 0 | - | 0
COc1ccc(-c2cc(C(=O)N3CCN(S(=O)(=O)c4ccccc4)CC3)[nH]n2)cc1 | 0 | 0 | 0 | ?
COc1ccc(C(C)=O)cc1CN(c1ccccc1OC)S(=O)(=O)c1cccs1 | ? | 0 | 0 | ?
Cc1cccc(OCCCC(=O)NNC(=O)c2ccccn2)c1 | 1.7µM | 0 | - | 2.3µM
COc1ccc(C/C(C)=N/NC(=S)Nc2ccccc2)cc1 | 0 | 11.2µM | 0 | 0
CN(C)c1cccc(C(=O)N(Cc2ccccc2)Cc2ccccc2)c1 | 10.4µM | 0 | 0 | 0
Cc1ccccc1C(=O)NC1CCN(CC(=O)N2CCCCC2C)CC1 (configuration not stated) | 0 | 0 | 0 | 0
CCOc1ccccc1-c1nc(-c2cc3ccccc3nc2OC)no1 | ? | 0 | 0 | 0
CCC1CCCCN1C(=O)COc1ccc(S(=O)(=O)N2CCOCC2)cc1Cl (configuration not stated) | ? | 0 | - | ?
Cc1ccc(-n2ncc3c2CC(C)(C)CC3NC(=O)CCc2ccc(=O)[nH]n2)cc1 (configuration not stated) | 13µM | 0 | 0 | 0
CN1CCN(/C(=N\O)c2nonc2N)CC1 | 14.7µM | 0 | ? | 0
CN1CCN(S(=O)(=O)c2cccc(C(=O)N3CCN(c4ccccc4F)CC3)c2)CC1 | 0 | 0 | - | 0
Cc1ccccc1C(=O)c1cccn1CC(=O)NCc1cccc(Cl)c1 | 0 | 0 | 0 | 0
C/C(=N\NC(=O)c1sccc1C)c1cccnc1 | 0 | 0 | 0 | 0
O=C(CN1CCN(Cc2ccccc2F)C1=O)NCc1ccco1 | 13µM | 0 | 0 | -
C=CCC1(CC=C)CCCN1C(=O)CC1C(=O)NCCN1Cc1cc(OC)cc(OC)c1 (configuration not stated) | ? | 0 | 0 | 15µM
CC(OC(=O)c1cccc(S(=O)(=O)N2CCCCC2)c1)C(=O)NCC1CCCCC1 (configuration not stated) | 0 | 0 | - | 0
COc1cccc(NC(=O)C(=O)NCC(c2ccco2)N2CCc3ccccc3C2)c1 (configuration not stated) | ? | 0 | - | 12µM
CCOC(=O)CSc1nnc(NC(=O)c2cccc([N+](=O)[O-])c2)s1 | 11.7µM | 0 | 0 | 0
O=C(NCc1ccccc1)c1ccc2c(=O)n(CCCN3CCCC3=O)c(=S)[nH]c2c1 | ? | ? | 0 | -
O=C(COc1nsnc1N1CCOCC1)Nc1ccc(Cl)cc1 | 0 | 0 | 0 | 0
Cc1ccccc1C(O)(Cc1ccccc1)C1CN2CCC1CC2 (configuration not stated) | 10µM | 0 | 0 | -
O=C(Nc1ccc2c(c1)CN(Cc1ccc(CO)o1)CC2)c1ccc(C(F)(F)F)cc1 | 0 | 0 | 0 | ?
CCC(=O)N(CCC(c1ccc(C)cc1)c1ccco1)Cc1ccco1 (configuration not stated) | ? | 0 | 0 | 2.33µM
